Article PMC4081100, “A DNA-binding-site landscape and regulatory network analysis for NAC transcription factors in Arabidopsis thaliana”

Columns and labels:
Assay in all cases: universal protein binding microarray (PBM); transcription factors of Arabidopsis thaliana; high values mean tight binding
Details in all cases: protein: recombinant; tags: GST; chain copies: 2; dsDNA, one strand shown
GST-ANAC092(1-176) = target: T1, GST-ANAC092(1-176) (Arabidopsis thaliana, UniProt Q9FKA0 1-176)
T1 sequence: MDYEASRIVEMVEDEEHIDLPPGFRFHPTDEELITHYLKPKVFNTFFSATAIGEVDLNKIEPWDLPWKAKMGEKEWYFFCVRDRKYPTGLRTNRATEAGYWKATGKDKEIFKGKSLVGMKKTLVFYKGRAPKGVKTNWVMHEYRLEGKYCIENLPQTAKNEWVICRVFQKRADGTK
Outline: (§1)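 Protein amounts were determined by A280 or anti-GST western blot after glutathione–Sepharose 4B purification of GST-tagged proteins induced in cells, with zinc acetate included for zinc-finger proteins. Duplicate runs at 200 to 500 nM final were done on custom all-10-mer Agilent 4 × 180K arrays made double-stranded by primer extension. The normalised enrichment score (E-score) over gapped and ungapped 8-mers is the measure of binding.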

GST-NTL6(1-168) = GST-NTL6(1-168) (Arabidopsis thaliana, UniProt Q9SCK6 1-168)
Outline: as §1

GST-ANAC055(1-171) = target: T2, GST-ANAC055(1-171) (Arabidopsis thaliana, UniProt Q9LDY8 1-171)
T2 sequence: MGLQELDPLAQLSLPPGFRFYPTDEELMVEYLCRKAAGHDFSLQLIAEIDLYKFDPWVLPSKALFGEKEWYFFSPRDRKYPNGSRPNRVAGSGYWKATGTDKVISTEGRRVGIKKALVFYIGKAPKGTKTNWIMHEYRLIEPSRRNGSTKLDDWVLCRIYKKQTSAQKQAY
Outline: as §1

GST-ATAF1 NAC domain = target: T3, GST-ATAF1 NAC domain (Arabidopsis thaliana, UniProt Q39013 7-158)
T3 sequence: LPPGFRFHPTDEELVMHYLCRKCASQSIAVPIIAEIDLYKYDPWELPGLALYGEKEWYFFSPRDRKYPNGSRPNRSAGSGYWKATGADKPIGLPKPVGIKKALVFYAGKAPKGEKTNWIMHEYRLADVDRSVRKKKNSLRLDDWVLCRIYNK
Outline: as §1

[1] = target: T4, GST-ANAC092(1-285) full length (Arabidopsis thaliana, UniProt Q9FKA0 1-285)
T4 sequence: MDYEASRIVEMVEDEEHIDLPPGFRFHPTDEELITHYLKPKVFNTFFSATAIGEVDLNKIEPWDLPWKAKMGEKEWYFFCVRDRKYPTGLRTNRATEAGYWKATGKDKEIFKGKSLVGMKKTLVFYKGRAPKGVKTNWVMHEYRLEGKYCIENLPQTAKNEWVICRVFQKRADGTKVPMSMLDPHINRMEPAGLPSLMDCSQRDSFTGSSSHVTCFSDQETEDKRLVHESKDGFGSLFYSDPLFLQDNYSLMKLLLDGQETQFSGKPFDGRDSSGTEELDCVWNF
Outline: as §1

GST-NST2(1-184) = target: T5, GST-NST2(1-184) (Arabidopsis thaliana, UniProt Q9M274 1-184)
T5 sequence: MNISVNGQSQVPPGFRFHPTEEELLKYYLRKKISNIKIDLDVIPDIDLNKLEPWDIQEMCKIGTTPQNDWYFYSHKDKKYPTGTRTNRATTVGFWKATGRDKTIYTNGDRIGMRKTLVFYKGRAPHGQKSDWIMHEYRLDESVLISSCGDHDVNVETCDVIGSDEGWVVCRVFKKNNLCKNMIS
Outline: as §1

GST-NTL8 NAC domain = target: T6, GST-NTL8 NAC domain (Arabidopsis thaliana, UniProt Q9XIN7 14-156)
T6 sequence: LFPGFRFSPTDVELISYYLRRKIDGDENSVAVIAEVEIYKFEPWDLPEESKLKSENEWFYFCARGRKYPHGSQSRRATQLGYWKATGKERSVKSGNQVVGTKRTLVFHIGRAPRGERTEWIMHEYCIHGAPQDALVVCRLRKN
Outline: as §1

GST-SND1(1-203) = target: T7, GST-SND1(1-203) (Arabidopsis thaliana, UniProt Q9LPI7 1-203)
T7 sequence: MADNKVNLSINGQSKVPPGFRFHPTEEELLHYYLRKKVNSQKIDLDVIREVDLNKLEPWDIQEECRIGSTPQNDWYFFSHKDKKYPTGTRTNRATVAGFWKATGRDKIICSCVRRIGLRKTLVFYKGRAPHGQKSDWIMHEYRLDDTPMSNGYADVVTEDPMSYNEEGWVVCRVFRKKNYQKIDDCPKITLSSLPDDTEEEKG
Outline: as §1

GST-VND3 NAC domain = target: T8, GST-VND3 NAC domain (Arabidopsis thaliana, UniProt Q9FH59 12-162)
T8 sequence: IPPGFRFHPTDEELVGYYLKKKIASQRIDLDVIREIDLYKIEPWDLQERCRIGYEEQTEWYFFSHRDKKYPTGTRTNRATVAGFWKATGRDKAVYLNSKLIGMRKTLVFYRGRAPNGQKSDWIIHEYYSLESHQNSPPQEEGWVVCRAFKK
Outline: as §1

GST-VND7 NAC domain = target: T9, GST-VND7 NAC domain (Arabidopsis thaliana, UniProt Q9C8W9 9-158)
T9 sequence: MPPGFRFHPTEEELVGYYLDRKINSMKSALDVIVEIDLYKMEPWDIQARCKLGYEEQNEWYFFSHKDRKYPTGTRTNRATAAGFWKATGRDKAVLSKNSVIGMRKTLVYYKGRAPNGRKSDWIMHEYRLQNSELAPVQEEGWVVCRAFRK
Outline: as §1

GST-ANAC019 NAC domain = target: T10, GST-ANAC019 NAC domain (Arabidopsis thaliana, UniProt Q9C932 14-162)
T10 sequence: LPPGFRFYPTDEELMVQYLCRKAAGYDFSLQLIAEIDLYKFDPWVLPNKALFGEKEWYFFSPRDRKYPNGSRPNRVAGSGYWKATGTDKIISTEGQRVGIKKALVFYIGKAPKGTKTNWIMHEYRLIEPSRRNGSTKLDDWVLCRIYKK
Outline: as §1

GST-NAP(1-166) = target: T11, GST-NAP(1-166) (Arabidopsis thaliana, UniProt O49255 1-166)
T11 sequence: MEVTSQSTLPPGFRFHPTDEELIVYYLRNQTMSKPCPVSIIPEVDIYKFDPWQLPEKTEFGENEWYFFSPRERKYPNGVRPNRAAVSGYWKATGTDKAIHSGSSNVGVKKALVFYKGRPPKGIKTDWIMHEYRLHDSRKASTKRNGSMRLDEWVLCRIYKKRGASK
Outline: as §1

Sequence of GST-NTL6(1-168) (Q9SCK6 1-168): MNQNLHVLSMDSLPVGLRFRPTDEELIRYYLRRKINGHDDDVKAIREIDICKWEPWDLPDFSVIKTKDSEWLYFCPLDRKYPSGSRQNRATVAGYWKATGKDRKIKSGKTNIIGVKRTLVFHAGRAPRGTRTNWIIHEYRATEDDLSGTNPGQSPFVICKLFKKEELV

| Sequence | binding signal (GST-ANAC092(1-176)) [E-score] | binding signal (GST-NTL6(1-168)) [E-score] | binding signal (GST-ANAC055(1-171)) [E-score] | binding signal (GST-ATAF1 NAC domain) [E-score] | binding signal [1] [E-score] | binding signal (GST-NST2(1-184)) [E-score] | binding signal (GST-NTL8 NAC domain) [E-score] | binding signal (GST-SND1(1-203)) [E-score] | binding signal (GST-VND3 NAC domain) [E-score] | binding signal (GST-VND7 NAC domain) [E-score] | binding signal (GST-ANAC019 NAC domain) [E-score] | binding signal (GST-NAP(1-166)) [E-score] |
| --- | --- | --- | --- | --- | --- | --- | --- | --- | --- | --- | --- | --- |
| TAAGAAAA | 0.215 | 0.454 | 0.129 | 0.193 | 0.269 | 0.235 | 0.216 | 0.301 | 0.137 | 0.181 |  |  |
| CACGTCAC | 0.445 |  | 0.396 | 0.374 | 0.464 | 0.217 |  | 0.328 | 0.362 | 0.395 | 0.4 | 0.344 |
| ACGTGTAC | 0.328 |  | 0.286 | 0.279 | 0.413 | 0.201 |  | 0.204 | 0.267 | 0.206 | 0.309 | 0.278 |
| GATGCGTA | 0.368 |  | 0.227 | 0.239 | 0.416 | 0.185 |  | 0.415 | 0.267 | 0.186 | 0.216 | 0.182 |
| CGTACACG | 0.337 |  | 0.287 | 0.278 | 0.403 | 0.0623 |  | 0.0837 | 0.317 | 0.3 | 0.221 | 0.288 |
| CTACACGC | 0.361 |  | 0.0947 | 0.186 | 0.425 | 0.235 |  | 0.307 | 0.147 | 0.0812 | 0.11 | 0.192 |
| TGCACGCA | 0.419 |  | 0.255 | 0.128 | 0.458 | 0.211 |  | 0.342 | 0.289 | 0.32 | 0.355 | 0.265 |
| ACGTTAGC | 0.377 |  | 0.0938 | 0.213 | 0.406 | 0.166 |  | 0.343 | 0.183 | 0.128 | 0.144 | 0.0584 |
| CACGCATC | 0.396 |  | 0.291 | 0.235 | 0.44 | 0.125 |  | 0.296 | 0.239 | 0.232 | 0.334 | 0.309 |
| GCGTGTTA | 0.415 |  | 0.174 | 0.141 | 0.432 | 0.178 |  | 0.199 | 0.212 | 0.113 | 0.214 | 0.227 |
| GTGGCGTA | 0.439 |  | 0.144 | 0.235 | 0.459 | 0.3 |  | 0.471 | 0.138 | 0.0712 | 0.148 | 0.0567 |
| AGCGTGTA | 0.418 |  | 0.112 | 0.136 | 0.436 | 0.22 |  | 0.274 | 0.129 | 0.163 | 0.0634 | 0.198 |
| ACGCAAGC | 0.466 |  | 0.295 | 0.148 | 0.478 | 0.299 |  | 0.417 | 0.344 | 0.332 | 0.35 | 0.294 |
| ATACGTTA | 0.443 |  | 0.139 | 0.273 | 0.451 | 0.214 |  | 0.433 | 0.274 | 0.146 | 0.074 | 0.169 |
